Reference: PubChem BioAssay
For part of these data: Potency and affinity values are given separately. Calls of active or inactive are those of the source. Unless noted, how the calls were made is not given here.

Tests used:
[1] = antimalarial activity against Dd2 strain (AID 2302;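 active means growth inhibition above 50% at the single 2 µM test dose, taken to imply half-maximal potency below 2 µM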;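 further: 0% = DMSO untreated growth and 100% = chloroquine plus artemisinin killed control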); details: P. falciparum Dd2 in RBCs, LDH growth readout, 72 h; at 2 µM; stronger effect = higher value
[2] = HepG2 cytotoxicity, primary screen, cytotoxicity control for P. falciparum antimalarial project, cell-based, ATP luminescence (AID 2303;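 active means inhibition above 50%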;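 further: 0% = DMSO wells and 100% = digitonin-killed cells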); details: HepG2 viability, 24-48 h, at 10 µM, stronger effect = higher value
[3] = target: L-lactate dehydrogenase (Plasmodium falciparum (isolate CDC / Honduras)) (UniProt Q27743); test: PfLDH activity inhibition – cell lysate, 3D7 strain, counter-screen for P. falciparum growth inhibition project (AID 2304);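 further: 0% = vehicle and 100% = reference inhibitor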; details: P. falciparum 3D7 crude extract, LDH APAD/NBT absorbance; at 2 µM; stronger effect = higher value
[4] = inhibition of 3D7 malaria parasite growth – strain 3D7 (AID 2306);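 further: 0% = DMSO wells and 100% = chloroquine plus artemisinin control wells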; details: P. falciparum 3D7 erythrocytic growth, LDH absorbance, 72 h; at 2 µM; stronger effect = higher value
[5] = target: Calcium-dependent protein kinase 1 (Plasmodium falciparum (isolate 3D7)) (UniProt P62344); test: PfCDPK1 kinase inhibitors, biochemical, TCAMS library (AID 1159585; cut-off not given, nearly all actives have IC50 up to about 0.98 µM;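 further: inhibitors leave more ATP so luminescence rises with inhibition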); details: recombinant PfCDPK1, Kinase-Glo ATP depletion luminescence
[6] = target: Plasmodium falciparum protein kinase 6 (PK6, PF3D7_1337100) (UniProt Q8IDW1); test: PfPK6 kinase inhibitors, biochemical, TCAMS library (AID 1159586); details: recombinant PfPK6, Kinase-Glo ATP depletion luminescence
[7] = target: Protein kinase 7 (PK7), Plasmodium falciparum 3D7 (PF3D7_0213400) (UniProt Q7YTF7); test: inhibition of Plasmodium PK7 catalytic activity – biochemical, TCAMS antimalarial set, Kinase-Glo luminescence (AID 1159587); details: recombinant PfPK7, Kinase-Glo ATP depletion luminescence
[8] = target: Calcium-dependent protein kinase 4 (Plasmodium falciparum (isolate 3D7)) (UniProt Q8IBS5); test: PfCDPK4 kinase inhibitors, biochemical, TCAMS library (AID 1159588; cut-off not given, nearly all actives have IC50 up to about 0.91 µM); details: recombinant PfCDPK4, Kinase-Glo ATP depletion luminescence
Chain of Calcium-dependent protein kinase 4 (Plasmodium falciparum (isolate 3D7)) (Q8IBS5 whole entry, looked up): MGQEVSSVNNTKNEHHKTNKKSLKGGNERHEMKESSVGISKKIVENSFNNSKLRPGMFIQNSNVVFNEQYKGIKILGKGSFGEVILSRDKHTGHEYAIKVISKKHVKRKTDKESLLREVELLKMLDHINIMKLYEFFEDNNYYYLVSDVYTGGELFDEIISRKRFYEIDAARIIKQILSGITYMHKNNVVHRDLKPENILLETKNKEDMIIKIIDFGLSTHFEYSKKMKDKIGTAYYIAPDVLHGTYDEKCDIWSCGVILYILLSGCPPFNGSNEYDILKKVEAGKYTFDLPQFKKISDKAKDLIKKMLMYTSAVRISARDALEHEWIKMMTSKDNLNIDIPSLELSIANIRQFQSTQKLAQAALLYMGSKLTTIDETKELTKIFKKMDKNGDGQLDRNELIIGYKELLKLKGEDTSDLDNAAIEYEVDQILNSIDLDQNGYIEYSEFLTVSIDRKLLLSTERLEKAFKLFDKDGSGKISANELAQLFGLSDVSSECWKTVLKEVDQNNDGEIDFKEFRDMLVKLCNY

Chain of Plasmodium falciparum protein kinase 6 (PK6, PF3D7_1337100) (Q8IDW1 1-305): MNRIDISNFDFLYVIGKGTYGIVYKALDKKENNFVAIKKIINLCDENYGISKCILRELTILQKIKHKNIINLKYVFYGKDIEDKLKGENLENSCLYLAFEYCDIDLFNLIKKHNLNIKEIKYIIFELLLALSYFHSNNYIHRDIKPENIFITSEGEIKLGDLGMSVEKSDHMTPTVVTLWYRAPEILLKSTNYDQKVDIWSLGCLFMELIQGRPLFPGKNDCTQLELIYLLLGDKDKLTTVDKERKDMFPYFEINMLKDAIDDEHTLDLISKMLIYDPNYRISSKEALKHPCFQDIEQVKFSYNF
Chain of L-lactate dehydrogenase (Plasmodium falciparum (isolate CDC / Honduras)) (Q27743 whole entry, looked up): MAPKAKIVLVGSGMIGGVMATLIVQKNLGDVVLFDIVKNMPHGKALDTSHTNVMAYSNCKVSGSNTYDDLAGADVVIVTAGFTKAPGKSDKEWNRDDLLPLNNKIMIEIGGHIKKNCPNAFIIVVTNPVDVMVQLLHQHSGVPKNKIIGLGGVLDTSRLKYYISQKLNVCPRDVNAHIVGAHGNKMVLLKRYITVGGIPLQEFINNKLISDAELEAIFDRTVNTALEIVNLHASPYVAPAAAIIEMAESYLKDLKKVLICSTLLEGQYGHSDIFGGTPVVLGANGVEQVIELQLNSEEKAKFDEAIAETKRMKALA
Chain of Protein kinase 7 (PK7), Plasmodium falciparum 3D7 (PF3D7_0213400) (Q7YTF7 1-343): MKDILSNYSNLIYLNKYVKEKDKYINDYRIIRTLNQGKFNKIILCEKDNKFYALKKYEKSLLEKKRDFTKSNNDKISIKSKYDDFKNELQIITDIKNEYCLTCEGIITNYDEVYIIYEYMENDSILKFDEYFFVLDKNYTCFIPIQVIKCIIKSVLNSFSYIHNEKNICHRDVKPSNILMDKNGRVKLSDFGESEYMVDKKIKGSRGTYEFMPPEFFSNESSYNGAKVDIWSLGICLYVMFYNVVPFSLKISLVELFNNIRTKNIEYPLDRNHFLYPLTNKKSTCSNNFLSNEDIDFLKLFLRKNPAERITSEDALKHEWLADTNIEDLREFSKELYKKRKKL
Chain of Calcium-dependent protein kinase 1 (Plasmodium falciparum (isolate 3D7)) (P62344 whole entry, looked up): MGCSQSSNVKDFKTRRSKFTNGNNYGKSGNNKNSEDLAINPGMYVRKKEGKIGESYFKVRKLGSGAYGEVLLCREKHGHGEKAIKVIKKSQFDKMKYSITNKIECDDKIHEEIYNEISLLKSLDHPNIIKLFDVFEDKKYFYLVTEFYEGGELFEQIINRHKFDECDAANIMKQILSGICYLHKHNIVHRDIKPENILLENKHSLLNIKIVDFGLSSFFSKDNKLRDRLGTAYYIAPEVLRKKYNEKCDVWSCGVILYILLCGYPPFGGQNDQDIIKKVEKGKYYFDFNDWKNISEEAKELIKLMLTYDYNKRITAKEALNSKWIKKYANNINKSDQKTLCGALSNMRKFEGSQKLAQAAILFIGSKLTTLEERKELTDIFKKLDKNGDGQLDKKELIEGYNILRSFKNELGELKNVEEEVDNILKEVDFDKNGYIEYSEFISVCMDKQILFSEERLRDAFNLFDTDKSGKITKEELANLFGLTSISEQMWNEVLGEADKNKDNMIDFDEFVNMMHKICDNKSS

CN1CCN(c2cc(-c3cccc(C(F)(F)F)c3)nc(-c3ccncc3)n2)CC1
inactive: inhibition [2] 38% | inhibition [3] 1% | outcome [5] | outcome [6] | outcome [7] | outcome [8]
active: growth inhibition [1] 98% | growth inhibition [4] 102%

CCN(CC)CCN1C(=O)c2oc3ccc(F)cc3c(=O)c2C1c1cccc(Cl)c1 (configuration not stated)
inactive: inhibition [2] -4% | inhibition [3] -2% | outcome [5] | outcome [6] | outcome [7] | outcome [8]
active: growth inhibition [1] 93% | growth inhibition [4] 99%

O=C(CCNc1ccnc(NCCc2ccccc2)n1)Nc1ccccc1
inactive: growth inhibition [1] 19% | inhibition [2] 7% | inhibition [3] 2% | outcome [5] | outcome [6] | outcome [7] | outcome [8]
active: growth inhibition [4] 89%

Cc1ccc(-n2nc(-c3ccccc3)c3cc(C(=O)NCCN)sc32)cc1
active: growth inhibition [4] 92%
inactive: growth inhibition [1] 43% | inhibition [2] 28% | inhibition [3] 2% | outcome [5] | outcome [6] | outcome [7] | outcome [8]

CN(C)c1ccc(CN2CCC(CNC(=O)c3cc(-c4cccc(C(F)(F)F)c4)cs3)C2)cc1 (configuration not stated)
inactive: growth inhibition [1] 34% | inhibition [2] 39% | inhibition [3] 0% | outcome [5] | outcome [6] | outcome [7] | outcome [8]
active: growth inhibition [4] 96%

Cc1ccccc1C1CCN(C2CCC(NC(=O)c3ccc(-c4ccccn4)s3)CC2)CC1 (configuration not stated)
active: growth inhibition [4] 87%
inactive: growth inhibition [1] 17% | inhibition [2] 32% | inhibition [3] -1% | outcome [5] | outcome [6] | outcome [7] | outcome [8]

Oc1ccc(Br)cc1C(O)CNCc1ccccc1OCc1ccccc1 (configuration not stated)
active: growth inhibition [1] 100% | growth inhibition [4] 101%
inactive: inhibition [2] 25% | inhibition [3] 4% | outcome [5] | outcome [6] | outcome [7] | outcome [8]

CC(C)C[C@@H]1C(=O)N[C@H](C2Cc3ccccc3C2)C(=O)N1[C@@H](C(=O)O)c1ccc(F)cc1F
active: growth inhibition [4] 98%
inactive: growth inhibition [1] -2% | inhibition [2] 10% | inhibition [3] -1% | outcome [5] | outcome [6] | outcome [7] | outcome [8]

Cc1ccccc1CNc1ccc2nc(N)nc(N)c2c1
inactive: inhibition [3] -3% | outcome [5] | outcome [6] | outcome [7] | outcome [8]
active: growth inhibition [1] 90% | inhibition [2] 59% | growth inhibition [4] 101%

COc1cc(NC(=O)c2cccs2)c(C(=O)NCc2ccc(C)cc2)cc1OC
inactive: inhibition [2] 3% | inhibition [3] -2% | outcome [5] | outcome [6] | outcome [7] | outcome [8]
active: growth inhibition [1] 88% | growth inhibition [4] 93%

COc1ccc(CCOc2c(C)nc(N)nc2N)cc1OC
active: inhibition [2] 66% | growth inhibition [4] 96%
inactive: growth inhibition [1] 22% | inhibition [3] 4% | outcome [5] | outcome [6] | outcome [7] | outcome [8]

CCCCn1c(N)c(N(Cc2ccco2)C(=O)C=Cc2cc(OC)c3c(c2)OCCO3)c(=O)[nH]c1=O
inactive: inhibition [2] 4% | inhibition [3] 2% | outcome [5] | outcome [6] | outcome [7] | outcome [8]
active: growth inhibition [1] 94% | growth inhibition [4] 85%

Nc1c2c(nc3ccc(Oc4ccc(Cl)cc4)cc13)CCCC2
active: growth inhibition [1] 65% | growth inhibition [4] 100%
inactive: inhibition [2] 42% | inhibition [3] -8% | outcome [5] | outcome [6] | outcome [7] | outcome [8]

O=S(=O)(Nc1cccc(CCN2CCC(N3CCCCC3)CC2)c1)c1ccc(-c2ccccc2)cc1
inactive: growth inhibition [1] 49% | inhibition [3] 1% | outcome [5] | outcome [6] | outcome [7] | outcome [8]
active: inhibition [2] 76% | growth inhibition [4] 100%

COc1ccc(CC(=O)NC(CCCN2CCC3(CC2)OCc2ccccc23)c2ccc(Cl)c(Cl)c2)cc1 (configuration not stated)
active: growth inhibition [1] 53% | growth inhibition [4] 83%
inactive: inhibition [2] 40% | inhibition [3] 5% | outcome [5] | outcome [6] | outcome [7] | outcome [8]

O=S(=O)(NCCN1CCCC1)c1ccc(-c2ccc(CNCc3ccccc3)cc2)cc1
inactive: growth inhibition [1] 28% | inhibition [2] 47% | inhibition [3] 5% | outcome [5] | outcome [6] | outcome [7] | outcome [8]
active: growth inhibition [4] 99%

CC(C)C[C@H](NC(=O)c1cc(-c2ccc(C(C)(C)C)cc2)no1)C(=O)O (tested in a mixture with another compound)
inactive: growth inhibition [1] 6% | inhibition [2] 3% | inhibition [3] -3% | outcome [5] | outcome [6] | outcome [7] | outcome [8]
active: growth inhibition [4] 95%

COCCN1CCC(N(Cc2ccc(-c3ccc(C(F)(F)F)cc3)cc2)C(=O)Cn2c(CCc3cccc(F)c3F)cc(=O)c3c2CCC3)CC1
active: growth inhibition [4] 85%
inactive: growth inhibition [1] 48% | inhibition [2] 31% | inhibition [3] -5% | outcome [5] | outcome [6] | outcome [7] | outcome [8]

O=C(NC1CCC(N2CCC(Cc3ccc(F)cc3)CC2)CC1)c1cc2ccccc2[nH]1 (configuration not stated)
active: inhibition [2] 60% | growth inhibition [4] 98%
inactive: growth inhibition [1] 39% | inhibition [3] -2% | outcome [5] | outcome [6] | outcome [7] | outcome [8]

O=C(NCC(CCN1CCC(c2c[nH]c3ccccc23)CC1)c1ccccc1)Nc1ccc(Cl)c(Cl)c1 (configuration not stated)
active: growth inhibition [1] 53% | growth inhibition [4] 101%
inactive: inhibition [2] 46% | inhibition [3] 5% | outcome [5] | outcome [6] | outcome [7] | outcome [8]

COc1ccc2c(NN=Cc3cccc(C)n3)ccnc2c1
inactive: inhibition [2] -12% | inhibition [3] 3% | outcome [5] | outcome [6] | outcome [7] | outcome [8]
active: growth inhibition [1] 51% | growth inhibition [4] 96%

O=C(Nc1cccc(N2CCC(NCc3cnn(-c4cccc(F)c4)c3)CC2)c1)c1ccncc1
inactive: growth inhibition [1] 40% | inhibition [3] 4% | outcome [5] | outcome [6] | outcome [7] | outcome [8]
active: inhibition [2] 50% | growth inhibition [4] 84%

Cc1cc2c(/C=C/C(=O)NC3CCC(CCN4CCc5ccc(C#N)cc5CC4)CC3)cccc2[nH]1 (configuration not stated)
active: growth inhibition [4] 95%
inactive: growth inhibition [1] 39% | inhibition [2] 16% | inhibition [3] 1% | outcome [5] | outcome [6] | outcome [7] | outcome [8]

Cc1nn(C2CCS(=O)(=O)C2)c(C)c1C1Nc2ccccc2C(=O)N1Cc1ccc2c(c1)OCO2 (configuration not stated)
active: growth inhibition [1] 93% | growth inhibition [4] 98%
inactive: inhibition [2] 7% | inhibition [3] 2% | outcome [5] | outcome [6] | outcome [7] | outcome [8]
